This is an account of results in PubChem BioAssay AID588675 (Johns Hopkins Ion Channel Center, 2011).

Among all 310,000 compounds or so, about 1,900 (0.61%) were called active.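 Rule for the calls: active = plate-corrected calcium response at least 3 library SD above typical, normal starting fluorescence, not activating the receptor alone; inactive = the rest.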 Only a selection was taken, and actives are over-represented in it overall.

Chain of Mas-related G-protein coupled receptor member X1 (Homo sapiens) (Q96LB2 whole entry, looked up): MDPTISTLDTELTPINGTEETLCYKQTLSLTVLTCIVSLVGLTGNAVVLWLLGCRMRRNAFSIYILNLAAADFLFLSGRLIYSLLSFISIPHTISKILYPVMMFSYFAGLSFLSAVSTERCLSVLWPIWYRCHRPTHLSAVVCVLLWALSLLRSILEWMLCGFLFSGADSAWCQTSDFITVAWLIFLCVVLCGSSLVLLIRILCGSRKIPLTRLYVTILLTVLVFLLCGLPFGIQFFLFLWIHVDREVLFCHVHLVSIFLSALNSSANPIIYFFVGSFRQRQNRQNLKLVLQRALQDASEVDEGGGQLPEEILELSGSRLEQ

The test addresses Mas-related G-protein coupled receptor member X1 (Homo sapiens) (UniProt Q96LB2). The test is described as follows: allosteric enhancers of human MrgX1 signaling – HEK293 cells, Fluo-4 calcium flux, primary screen (AID 588675).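 For B-score: peak minus trough fluorescence over baseline measured at the second addition.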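 Note: compound read alongside a low EC10 to EC30 dose of BAM8-22 agonist.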 The note with it: MrgX1-HEK293, Fluo-4 calcium flux, FDSS, at 10 µM; stronger effect = higher value. In general terms: A change in cytosolic calcium serves as a functional read-out for many receptors and channels.
For `O=C(Nc1ccccc1N1CCCCC1)c1ccc2nccnc2c1`, the B-score was 7.2 (active).
For `COc1ccc(OC)c(Nc2nc3ccccc3n3cnnc23)c1`, the B-score is 9.87 (active).
Then `CCOc1ccc2[nH]c(=O)c(CN(CCCO)S(=O)(=O)c3ccc(F)cc3)cc2c1`, with “inactive”; and `COc1ccccc1CN(C)C(=O)c1cc2ccccc2o1`, with “inactive”.
Next, `COc1cccc(CN(C)CC(O)COC(c2ccccc2)c2ccccc2C)c1` (centres undefined): “inactive”; `COc1ccc(CCNc2nc3ccc(C)cc3n3cnnc23)cc1OC`: “inactive”; `Cc1ccc(C(=O)Oc2ccc(C(=S)N3CCOCC3)cc2)cc1`: “inactive”.
Then `COCCNC(=O)c1ccc2nc(Cc3ccc(OC)c(OC)c3)oc2c1`, with “inactive”.
Consider `Cc1nc2sccn2c(=O)c1S(=O)(=O)NCCc1ccccc1`, for which the B-score result was “inactive”.
Next, `COc1ccc([N+](=O)[O-])cc1-c1nc2ccccc2nc1-c1ccccc1`: “inactive”; `COCCOCCn1cnc2ccccc21`: “inactive”; `Cn1cnnc1Sc1ccc(S(C)(=O)=O)cc1[N+](=O)[O-]`: 12.1 (active).
Then `Cc1ccc(-n2ccc(=O)c(C(=O)O)n2)cc1`, with “inactive”; and `NC(=O)[C@H]1CC2(CC(c3cccc(NC(=O)[C@H]4CCC(=O)N4)c3)=NO2)CN1C(=O)c1ccccc1C(=O)c1ccccc1` (some centres undefined), with “inactive”.
For `COc1ccc(NC(=O)CN(C)C(=O)c2cc(-c3ccc(C)o3)nc3ccccc23)cc1`, the B-score entry was “inactive”.
For `C#CCOCCOCCOCCNc1nc(N2CCN(C(=O)[C@H](CCCCN)n3cc(CCC(=O)O)nn3)CC2)nc(N2CCN(C(=O)[C@H](CCCCN)n3cc(CC(C)O)nn3)CC2)n1` (some centres undefined), the B-score result is “inactive”.
For `COc1cccc(Cn2cnc3c([N+](=O)[O-])c(C)c(C)cc32)c1`, the B-score result is “inactive”.
Next, `CCOC(=O)c1ccc(N=C2SC(C(=O)NC)CC(=O)N2CCc2ccccc2)cc1` (centres undefined): “inactive”; `O=C(NCC(=O)N1CCCC(C(F)(F)F)C1)c1ccccc1F` (centres undefined): “inactive”; `CCCCN1C(N)=NC[C@@H]1CC1CCCCC1`: “inactive”.
Then `CCOc1ccc(NC(=O)N2CC=C(n3c(=O)[nH]c4ccccc43)CC2)cc1`, with 7.16 (active); and `CC(C)N(c1ccccc1)c1ncnc(NCCC(=O)O)c1[N+](=O)[O-]`, with “inactive”; and `COc1ccc(S(=O)(=O)N2CCC(C(=O)N3CCc4ccccc4C3)CC2)cc1OC`, with “inactive”.
Then `COc1cccc(-c2nnc(NC(=O)c3ccc(S(=O)(=O)N(CC(C)C)CC(C)C)cc3)o2)c1`, with “inactive”.
For the molecule `Cc1ccccc1NC(=O)c1nn(-c2ccc(F)c(F)c2)ccc1=O`, the B-score entry is “inactive”.
Next, `Cn1c(=O)n(C)c2cc(S(=O)(=O)N3CCCc4ccccc43)ccc21`: “inactive”.
Then `Cc1cccc(Cn2cnc3c(N)c(C)c(C)cc32)c1`, with 9.78 (active); and `CC1(C)CC(=O)c2cnc3nc4ccccc4n3c2C1`, with “inactive”; and `Cc1ccc(NS(=O)(=O)c2ccc(-c3coc(C)n3)cc2)c(C)c1`, with “inactive”.
Next, `Cc1c(CCC(=O)O)c(=O)oc2cc3occ(-c4ccccc4)c3cc12`: 7.5 (active); `O=[N+]([O-])c1ccc2oc(-c3cccc(O)c3)nc2c1`: “inactive”; `CC(=O)c1ccc(N=C2SCCCN2C(=O)C2CCCCC2)cc1`: “inactive”.
For the molecule `O=C(NCc1ccccc1)C1=C[C@@H](C2CCCCC2)C[C@@H](OCc2ccc(CO)cc2)O1`, the B-score entry was “inactive”.
Take `CN1C(C)(C)CC(NC(=O)CCC(=O)NC2CC(C)(C)N(C)C(C)(C)C2)CC1(C)C`: the B-score result was “inactive”.
Then `COc1ccccc1C(CNC(=O)c1cccc(NS(=O)(=O)c2ccc(Br)cc2)c1)N(C)C` (centres undefined), with “inactive”.
Then `O=C(Cc1ccccc1)N1N=C(c2ccncc2)CC1(O)C(F)(F)F` (centres undefined), with “inactive”; and `CC(C)(C)Oc1ncc(Br)c(OC(C)(C)C)n1`, with “inactive”.
Take `CS(=O)(=O)Nc1ccc(C(=O)N2CCCC2)cc1`: the B-score entry is “inactive”.
In the case of `CCOC(=O)N1CCN(C(=O)COCc2cc(-c3ccc4c(c3)OCO4)on2)CC1`, the B-score was 6.93 (active).
As to `Cc1cc(NC(=O)COC(=O)COc2ccc(Cl)cc2C)c([N+](=O)[O-])cc1C`, the B-score result was “inactive”.
Then `Cc1ccc(NS(=O)(=O)c2cn(C)c(=O)n(C)c2=O)c(C)c1`, with “inactive”.
Then `Cc1cc(C(=O)Nc2ccccc2N2CCOCC2)c2ccccc2n1`, with “inactive”; and `Cc1cccc(C(=O)OCC(=O)Nc2ccc(F)cc2)c1`, with “inactive”; and `Fc1ccc(COc2ccc(-c3nnco3)cc2)cc1`, with “inactive”.
Next, `Nc1ccc(Oc2ccc(Cl)cc2)cc1`: 6.95 (active); `Cc1ccc(SCC(=O)c2cc(C)c(OC(=S)N(C)C)c(C)c2)cc1`: “inactive”.
For `Cc1ccc(Oc2nc3ccccc3n3c(C)nnc23)cc1`, the B-score result was “inactive”.
Regarding `Cn1c(-c2sc3cc(C(F)(F)F)cnc3c2-c2ccccc2)n[nH]c1=S`, the B-score was 9.48 (active).
Next, `CCOC(=O)C1=C(C)N=C2c3ccccc3C(=O)C2C1c1ccc(Br)cc1` (centres undefined): “inactive”.
Next, `CC(/C=C/c1ccccc1)=N\NC(=O)C1CC1(C)c1ccccc1` (centres undefined): “inactive”.
Then `N/C(=N\OC(=O)CCn1cccc(C(F)(F)F)c1=O)c1ccc(OC(F)(F)F)cc1`, with “inactive”; and `COCCn1c(CN2CCC(Cc3ccccc3)CC2)nc2c1c(=O)n(C)c(=O)n2C`, with “inactive”.
Take `COc1cc(C(F)(F)F)nc2c(Br)c(C(C)(C)C)nn12`: the B-score was 10.1 (active).
For the molecule `NC(=O)c1c(Nc2nc3c(F)cccc3s2)sc2c1CCCC2`, the B-score was 8.33 (active).
Then `CCCC(=O)Nc1ncnc2c1ncn2[C@@H]1O[C@@H]2OP(=O)(O)OC[C@H]2[C@H]1OC(=O)CCC`, with “inactive”; and `COc1ccc(-c2cc(C(F)(F)F)nc(NCc3cccnc3)n2)cc1`, with “inactive”.
Then `Cc1ccc(N/C(N)=N/c2nc(C(F)(F)F)cc(C(F)(F)F)n2)cc1`, with 38.3 (active); and `Cc1nn2cc(-c3ccc(Cl)cc3)cnc2c1Br`, with “inactive”.
Consider `CCOc1ccc(OCC)c(NC(=O)CSc2nnc(Cn3cnc4ccccc43)n2C)c1`, for which the B-score entry is “inactive”.
Then `COC(CNC(=O)Cn1ncc2ccsc2c1=O)OC`, with “inactive”; and `COc1ccc(NC(=O)c2cc(-c3ccc(C)o3)nc3ccccc23)cc1`, with 8.06 (active).
Next, `COc1ccc(Nc2ncnc3ccc(Br)cc23)c(OC)c1`: “inactive”; `COC(=O)c1ccc(/C=N/NC(=O)C(=O)N2CCCCCC2)cc1`: “inactive”.
Then `Cc1ccc(NC(=O)C(C)OC(=O)Cc2c[nH]c3ccccc23)cc1S(=O)(=O)N1CCOCC1` (centres undefined), with “inactive”; and `CCc1ccc(NC(=O)COC(=O)c2cccs2)cc1`, with “inactive”.
As to `COc1ccc(C2=CC(c3cccc(OC)c3)n3nnnc3N2)cc1` (centres undefined), the B-score result is “inactive”.
Next, `Cc1ccnc(NC(=O)C(C)N2C(=O)c3ccccc3C2=O)c1` (centres undefined): 7.9 (active); `CN(Cc1ccccc1)C(=O)C1CCCN(c2ncnc3c2nc2n3CCCCC2)C1` (centres undefined): “inactive”; `Cc1ccc(S(=O)(=O)NC(=O)COc2ccccc2C)cc1`: “inactive”.
